TIM10 inh – growth inhibitors of isogenic TIM10 control yeast, primary screen, counter-screen for tim10-1 yeast inhibitor project, luminescence, uHTS; S. cerevisiae TIM10 strain growth, BacTiter-Glo luminescence, 24 h; inhibition, % at 10 µM; 330,000 compounds, 1.4% hits;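 active = inhibition of 40% or more at the single tested concentration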;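 also: wild-type TIM10 isogenic control strain grown at permissive 25 °C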
tim23-1 inh – growth inhibitors of tim23-1 mutant yeast, primary screen, luminescence, uHTS; S. cerevisiae tim23-1 growth, BacTiter-Glo luminescence, 24 h; inhibition, % at 20 µM; 330,000 compounds, 1.3% hits;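 active = growth inhibition of the mutant yeast at or above 50%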;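 also: temperature-sensitive mutant grown at 25 °C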
SKKanGAS inh – S. pyogenes SKKanGAS growth inhibitors in kanamycin, primary screen, streptokinase expression inhibitor project, SKKanGAS strain, BacTiter-Glo luminescence; 6 h; inhibition, % at 7.5 µM; 300,000 compounds, 1.3% hits; AID 1662, 2009;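 active = mean replicate score, as percent of positive control median, at least 50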;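 also: strain carries kanamycin resistance gene driven by streptokinase promoter and grows in 40 µg/ml kanamycin; loss of luminescence reflects streptokinase promoter inhibition or plain growth inhibition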
PfHsp90 yeast 2 – growth inhibition of PfHsp90-expressing yeast, primary screen, antimalarial PfHsp90 inhibitor project, S. cerevisiae, BacTiter-Glo luminescence, single point, set 2; BacTiter-Glo ATP, 48 h; yeast lacking PDR1 and PDR3 efflux regulators; inhibition, % at 9.4 µM; 310,000 compounds, 0.32% hits; AID 504621, 2011;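 active = every replicate shows inhibition above about 80%, whatever the replicate mean, limit read from the data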
tim10-1 inh – growth inhibitors of tim10-1 mutant yeast, primary screen, luminescence, uHTS; inhibition, % at 20 µM; S. cerevisiae tim10-1 ts strain growth, BacTiter-Glo, 24 h; AID 463190, 2010; 330,000 compounds, 2.2% hits;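 active = inhibition of at least 40%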;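 also: mutant grown at 25 °C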
A number is an active result; – = inactive; · = no result given. This is a sample that favours compounds with a hit; in the whole collection about 4.4% have one here.

SMILES	TIM10 inh	tim23-1 inh	SKKanGAS inh	PfHsp90 yeast 2	tim10-1 inh
Cc1ccc2[nH]c(O)c(N=NC(=O)c3ccc(NS(=O)(=O)c4cccs4)cc3)c2c1	–	–	76	–	–
Cc1ccc2cccc(NS(=O)(=O)c3ccccc3)c2n1	–	–	55	·	–
Cn1c(-c2cccc([N+](=O)[O-])c2)cnc1NCc1cccc(F)c1	–	–	–	–	–
CCOC(=O)C1=CC[C@H]2c3c(c4ccccc4n3C)C(=O)C1N2C	–	–	·	–	–
O=C(Nc1ccccc1)ON=C1CCCC1	–	–	–	–	–
COc1cc2c(cc1OC)C(COc1ccc([N+](=O)[O-])cc1)NCC2 (centres undefined)	–	–	–	–	–
COc1ccccc1NC(=O)c1cc2cc(Br)ccc2cc1O	·	·	53	–	·
Cc1[nH]c(C)c(S(=O)(=O)NCCc2ccc(S(N)(=O)=O)cc2)c1C(=O)N1CCCC1	–	–	–	–	–
c1ccc(CN2CCN(c3nc4ccccc4c4ccccc34)CC2)cc1	–	–	76	–	–
O=C(Cn1nc(CNc2ccc(Cl)cc2)[n+]2c1CCCCC2)c1ccc(Br)cc1	–	–	84	–	–
CCOC(=O)c1ccc(N(C(=O)CNC(=O)c2ccco2)C(C(=O)NCC2CCCO2)c2ccc(OC)c(OC)c2)cc1 (centres undefined)	–	–	–	–	–
CCc1c(C)c(C#N)c2[nH]c3ccccc3n2c1=S	–	–	60	–	–
COc1ccc(C(=O)NCC(=O)OCC(=O)N2N=C(c3ccc(Cl)cc3)CC2c2ccco2)cc1OC (centres undefined)	–	–	76	–	–
Cc1cc(C)n(-c2nc(SCC(=O)O)c3c4c(sc3n2)COC(C)(C)C4)n1	–	–	70	–	–
CCOC(=O)Cc1csc(SCC(=O)N(CC(C)C)c2c(N)n(Cc3ccccc3)c(=O)[nH]c2=O)n1	–	–	–	–	–
COc1cc(OC)c(C=CC(=O)c2ccccc2O)c(OC)c1	·	·	·	–	·
Cc1ccnc(NS(=O)(=O)c2ccc(NC(=O)c3cc(-c4ccc(Br)cc4)nc4ccccc34)cc2)n1	–	–	62	–	–
O=c1cc(O)c2c(=O)n(-c3ccccc3)c3ccccc3c2o1	–	–	102	–	–
COc1cccc(/C=N/Nc2cc(-n3nc(C)cc3-c3ccccc3)ncn2)c1O	–	–	117	–	–
O=Nc1c(O)n(Cc2ccc(Cl)cc2)c2ccccc12	–	–	–	–	–
O=C(NC(=S)Nc1ccccc1N1CCCCC1)c1ccc(F)cc1Cl	–	–	50	–	–
O=C(Nc1nnc(SCc2ccc(F)cc2)s1)c1ccc2c(c1)C(=O)N(c1ccccc1Cl)C2=O	–	–	54	–	–
CN(C)/C=C/C(=O)c1ccc2noc(-c3cccc(F)c3)c2c1	–	–	–	107	–
Cc1cccc(OCCN2C(=O)C(=O)c3cccc(C)c32)c1	–	–	–	–	–
C/C(=N\NC(=S)Nc1cc(S(=O)(=O)N2CCOCC2)ccc1Cl)c1ccc(N2CCOCC2)cc1	–	–	–	–	–
SMILES	TIM10 inh	tim23-1 inh	SKKanGAS inh	PfHsp90 yeast 2	tim10-1 inh
CC1(C)CC(=O)C2=C(C1)OC1=C(C(=O)CC(C)(C)C1)C2c1ccc(O)c([N+](=O)[O-])c1	–	–	–	–	–
COc1cccc2sc(NN)nc12	–	–	–	–	–
Cc1nc(NCCN2CCOCC2)c2oc3ccccc3c2n1	–	–	–	–	–
O=C(NNC(=O)c1ccccc1OCc1ccc(F)cc1)c1ccccc1O	–	–	93	–	–
CN(c1ccccc1)C(c1ccc(F)cc1)c1nnnn1CC1CCCO1 (centres undefined)	–	–	–	–	–
C/C(=N/NC(=O)c1ccc2c(c1)OCO2)c1ccc(Br)s1	–	–	–	–	–
O=C(O)CN1C(=O)/C(=C\c2cc(Br)ccc2OCc2ccc(Cl)cc2)SC1=S	·	·	94	–	·
CC(C)Cn1c(O)c(N=NC(=O)c2cccc(S(=O)(=O)N3CCCCC3)c2)c2ccccc21	–	–	53	–	–
O=C(Nc1nnc(SCc2ccc(F)cc2)s1)c1ccc2ncsc2c1	·	·	–	–	·
CC(NC(=O)C1=CC=CN2CCS(=O)(=O)N=C12)c1ccc(Cl)c(Cl)c1 (centres undefined)	–	–	·	·	–
COC(=O)c1ccc(CSc2n[nH]c(=S)s2)o1	–	–	63	–	–
CCOC(=O)C1CCCN(C(=O)c2ccc3c(c2)N(C)C(=O)/C(=C/c2ccccc2Cl)S3)C1 (centres undefined)	–	–	105	–	–
